Results on 24 compounds are retold here after PubChem BioAssay (EPA / NIEHS).

Inconclusive results are not listed. Active and inactive are the calls of the source. How the source made its calls: active means hit-call score of the fitted dose curve at least 0.9, where 1 is the maximum; inconclusive means response in the unintended direction; inactive means score below 0.9.

A word on the AC50: it is the concentration giving half of the maximal activity seen.

Chain of rat Histamine Receptor (H3), Hrh3 (gene 85268) (Q9QYN8 whole entry, looked up): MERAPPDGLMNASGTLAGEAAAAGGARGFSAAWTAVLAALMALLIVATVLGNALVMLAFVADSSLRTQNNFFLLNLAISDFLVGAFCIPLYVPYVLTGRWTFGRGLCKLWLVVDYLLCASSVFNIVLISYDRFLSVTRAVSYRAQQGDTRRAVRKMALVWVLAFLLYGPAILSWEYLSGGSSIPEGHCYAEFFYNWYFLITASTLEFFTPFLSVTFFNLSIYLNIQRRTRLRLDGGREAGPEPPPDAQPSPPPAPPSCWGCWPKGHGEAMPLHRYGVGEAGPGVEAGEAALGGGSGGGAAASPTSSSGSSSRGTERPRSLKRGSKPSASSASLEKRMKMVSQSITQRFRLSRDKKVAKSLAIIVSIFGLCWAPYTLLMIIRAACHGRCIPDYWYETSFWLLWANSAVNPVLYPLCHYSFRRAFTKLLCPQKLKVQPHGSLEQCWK
Chain of Adra2b (gene 24174) (P19328 whole entry, looked up): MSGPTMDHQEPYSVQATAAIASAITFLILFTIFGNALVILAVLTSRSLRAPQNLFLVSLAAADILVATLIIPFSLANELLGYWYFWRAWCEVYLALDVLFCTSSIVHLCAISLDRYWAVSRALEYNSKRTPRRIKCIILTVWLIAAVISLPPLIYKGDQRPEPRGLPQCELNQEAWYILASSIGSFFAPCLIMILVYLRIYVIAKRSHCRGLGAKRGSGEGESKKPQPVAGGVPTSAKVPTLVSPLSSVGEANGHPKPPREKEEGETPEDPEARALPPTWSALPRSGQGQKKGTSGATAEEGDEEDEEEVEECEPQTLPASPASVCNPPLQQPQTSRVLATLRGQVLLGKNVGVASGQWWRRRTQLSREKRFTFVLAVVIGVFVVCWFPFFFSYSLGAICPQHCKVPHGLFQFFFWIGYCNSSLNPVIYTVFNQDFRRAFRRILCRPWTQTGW
Chain of rat Neurokinin-1 Receptor (NK1), Tacr1 (gene 24807) (P14600 whole entry, looked up): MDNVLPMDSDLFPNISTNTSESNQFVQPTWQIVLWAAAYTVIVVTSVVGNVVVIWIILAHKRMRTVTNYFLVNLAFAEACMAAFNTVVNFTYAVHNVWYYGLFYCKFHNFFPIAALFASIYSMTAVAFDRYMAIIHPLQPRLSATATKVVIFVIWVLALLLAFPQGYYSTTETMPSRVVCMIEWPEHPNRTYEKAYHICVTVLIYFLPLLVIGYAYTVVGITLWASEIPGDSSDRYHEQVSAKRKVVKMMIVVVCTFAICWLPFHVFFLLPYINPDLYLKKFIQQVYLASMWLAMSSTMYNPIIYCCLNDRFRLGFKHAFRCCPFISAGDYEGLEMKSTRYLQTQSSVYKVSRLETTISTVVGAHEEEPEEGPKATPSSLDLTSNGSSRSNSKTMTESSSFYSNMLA
Chain of rat Gamma-Aminobutyric Acid Type B Receptor (GABBR), Gabbr1 (gene 81657) (Q9Z0U4 whole entry, looked up): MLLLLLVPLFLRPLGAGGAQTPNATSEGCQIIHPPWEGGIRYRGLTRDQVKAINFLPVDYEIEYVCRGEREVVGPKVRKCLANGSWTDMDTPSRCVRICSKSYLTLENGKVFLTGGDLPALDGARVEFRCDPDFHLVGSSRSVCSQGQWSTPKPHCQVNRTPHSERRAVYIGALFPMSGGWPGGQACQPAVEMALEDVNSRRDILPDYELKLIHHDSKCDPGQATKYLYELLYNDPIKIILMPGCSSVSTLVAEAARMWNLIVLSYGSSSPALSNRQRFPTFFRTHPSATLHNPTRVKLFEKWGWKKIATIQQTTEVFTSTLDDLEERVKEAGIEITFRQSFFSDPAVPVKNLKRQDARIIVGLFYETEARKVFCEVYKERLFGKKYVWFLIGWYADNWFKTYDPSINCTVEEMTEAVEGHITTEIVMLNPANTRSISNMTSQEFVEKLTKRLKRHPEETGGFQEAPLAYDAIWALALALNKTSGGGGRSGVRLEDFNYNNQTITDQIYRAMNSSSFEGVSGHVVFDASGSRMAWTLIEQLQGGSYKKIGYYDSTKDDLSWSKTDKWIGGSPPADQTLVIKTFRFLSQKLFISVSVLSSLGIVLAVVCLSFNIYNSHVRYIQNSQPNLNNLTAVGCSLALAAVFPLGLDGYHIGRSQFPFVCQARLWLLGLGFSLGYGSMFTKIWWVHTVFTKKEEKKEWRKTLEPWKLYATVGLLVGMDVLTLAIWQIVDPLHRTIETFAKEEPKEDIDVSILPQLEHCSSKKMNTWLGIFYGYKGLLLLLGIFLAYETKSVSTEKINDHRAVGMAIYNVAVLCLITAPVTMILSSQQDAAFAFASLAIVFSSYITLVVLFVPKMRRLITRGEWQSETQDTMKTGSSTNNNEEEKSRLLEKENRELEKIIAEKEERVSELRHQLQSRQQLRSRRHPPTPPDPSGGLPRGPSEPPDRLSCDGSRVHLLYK

For one experiment, the target named is rat Adrenergic Receptor, Alpha 2 (Adra2), Non-selective Binding, Adra2a (gene 25083) (UniProt P22909). In words: NVS_GPCR_rAdra2_NonSelective: NovaScreen (NVS) G Protein-Coupled Receptor Assay for rat Adrenergic Receptor, Alpha 2 (Adra2), Non-selective Binding (AID 2283299). Summed up: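 Rat cortical membranes, radioligand competitive displacement read by filter-based scintillation counting 1.25 hours after dosing. Primary screen in duplicate at 25 uM; actives followed up in concentration series.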
Chain of rat Adrenergic Receptor, Alpha 2 (Adra2), Non-selective Binding, Adra2a (gene 25083) (P22909 whole entry, looked up): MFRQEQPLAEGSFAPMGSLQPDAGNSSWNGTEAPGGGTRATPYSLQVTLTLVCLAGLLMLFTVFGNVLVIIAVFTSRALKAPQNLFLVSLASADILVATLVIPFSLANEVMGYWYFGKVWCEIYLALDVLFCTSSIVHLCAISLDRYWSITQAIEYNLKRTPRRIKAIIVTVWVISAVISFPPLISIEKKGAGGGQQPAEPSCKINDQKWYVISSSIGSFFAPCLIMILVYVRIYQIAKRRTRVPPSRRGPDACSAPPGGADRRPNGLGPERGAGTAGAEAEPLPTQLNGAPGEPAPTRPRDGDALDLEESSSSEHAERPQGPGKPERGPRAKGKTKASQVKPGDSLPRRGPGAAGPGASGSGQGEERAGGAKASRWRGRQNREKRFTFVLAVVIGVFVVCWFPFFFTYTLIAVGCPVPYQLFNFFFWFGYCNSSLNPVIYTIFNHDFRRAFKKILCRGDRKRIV
Take `NCc1cccc(C2CCN(C(=O)c3ccc(C#Cc4ccccc4F)o3)CC2)c1`: the AC50 was 14.4 µM (active).
For the compound `CCN(Cc1cccnc1)C(=O)c1cccc(Cl)c1[C@]1(C)C(=O)N(Cc2ccc(OC)cc2OC)c2ccc(Cl)cc21`, the AC50 is 6.92 µM (active).
Still for that read-out and setting: in the case of `Clc1cc(Cl)c2c(c1)N=C1CCCCCN1C2` it was 1.57 µM (active).
Take `COc1ccc2cc(S(=O)(=O)N[C@H](CC(=O)N[C@H](Cc3ccc(CN4[C@H](C)CCC[C@@H]4C)cc3)C(=O)N(C)C(C)C)c3ccc4c(c3)OCO4)ccc2c1`: the AC50 was 23.9 µM (active).
Same read-out and setting: the same measure for `CCOC(=O)O[C@H](C)OC(=O)c1ccc2c(c1)cc(C(=O)NC1CCN(C(C)C)CC1)n2Cc1cc(-c2ccc(Cl)s2)on1`: 5.66 µM (active); for `O=c1[nH]sc2ccccc12`: 1.55 µM (active); for `CN(C)c1ccc(C(=C2C=CC(=[N+](C)C)C=C2)c2ccc(N(C)C)cc2)cc1`: 1.15 µM (active).
In the case of `CC/C(=C(/CC)c1ccc(O)cc1)c1ccc(O)cc1`, the concentration at half-maximal activity (AC50) was 36.3 µM (active).
Same read-out and setting: in the case of `CCN(CC)C(=O)c1cc(S(=O)(=O)Cc2ccccc2)c(N2CCC(c3ccccc3)CC2)cc1N(CC)CCN(C)C` it was 15.2 µM (active); in that of `COc1cccc([C@H](O)C2CCN(CCc3ccc(F)cc3)CC2)c1OC`, 1.58 µM (active); in that of `CCCCCCCCCCCC[N+](C)(C)C`, 19.1 µM (active).

Another experiment addresses rat Gamma-Aminobutyric Acid Type B Receptor (GABBR), Gabbr1 (gene 81657) (UniProt Q9Z0U4). In words: NVS_GPCR_rGABBR: NovaScreen (NVS) G Protein-Coupled Receptor Assay for rat Gamma-Aminobutyric Acid Type B Receptor (GABBR) (AID 2283301). Summed up:
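Radioligand displacement on rat cortical membranes, 1 h, filter-based scintillation counting. Primary screen at 25 uM in duplicate; compounds passing threshold re-tested in concentration-response up to 50 uM; loss of binding fitted against DMSO.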
Consider `O=C(O)Cc1cc(I)c(Oc2ccc(O)c(I)c2)c(I)c1`, for which the outcome was inactive.
Regarding `Cc1ncc(CO)c(CO)c1O`, the result was inactive.
With `CC/C(=C(/CC)c1ccc(O)cc1)c1ccc(O)cc1`, the result was inactive.
Still for that read-out and setting: the same measure for `COc1cccc([C@H](O)C2CCN(CCc3ccc(F)cc3)CC2)c1OC`: “inactive”.

A further experiment has as its target rat Histamine Receptor (H3), Hrh3 (gene 85268) (UniProt Q9QYN8). In words: NVS_GPCR_rH3: NovaScreen (NVS) G Protein-Coupled Receptor Assay for rat Histamine Receptor (H3) (AID 2283303). The method in brief: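 Rat forebrain membranes incubated 1 h with compound; radioligand displacement measured by filter-based scintillation counting. Single-concentration duplicates at 25 µM, then concentration-response up to 50 µM, relative to DMSO.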
Turning to `COc1cc(C(=O)NC2CCN(C)CC2)ccc1Nc1ncc2c(n1)N(C1CCCC1)CC(F)(F)C(=O)N2C`, the concentration at half-maximal activity (AC50) was 3.19 µM (active).
In the case of `O=C1c2ccccc2C(=O)N1CCc1noc(-c2ccc(CN3CCCCCC3)s2)n1`, the half-maximal activity concentration (AC50) was 16.8 µM (active).
As to `c1ccc(C[n+]2cccc3ccccc32)cc1`, the compound was called inactive.
Consider `Cc1occc1C(=O)Nc1ccc(C(=O)N2CCC(F)(F)/C(=C\C(=O)N3CCC(N4CCCCC4)CC3)c3ccccc32)cc1`, for which the concentration at half-maximal activity (AC50) was 4.22 µM (active).
`CN(C)c1ccc(C(=C2C=CC(=[N+](C)C)C=C2)c2ccc(N(C)C)cc2)cc1`: the concentration at half-maximal activity (AC50) was 23 µM (active).

In another experiment the target is Metabotropic glutamate receptor 1 (Rattus norvegicus) (UniProt P23385). The experiment in a line: NVS_GPCR_rmMGluR1: NovaScreen (NVS) G Protein-Coupled Receptor Assay for rat Glutamate Metabotropic Receptor 1 (MGluR1) (AID 2283305). On the procedure: NVS_GPCR_rmMGluR1 is a biochemical, single-readout assay that uses extracted gene-proteins from Rat cerebellum in a tissue-based cell-free assay. Measurements were taken 1 hour after chemical dosing in a 96-well plate.NVS_GPCR_rmMGluR1 is one of one assay component(s) measured or calculated from the NVS_GPCR_rmMGluR1 assay. It is designed to make measurements of radioligand binding, a form of binding reporter, as detected with scintillation counting signals by Filter-based radiodetection technology.Data from the assay component NVS_GPCR_rmMGluR1 was analyzed into 1 assay endpoint. This assay endpoint, NVS_GPCR_rmMGluR1, was analyzed in the positive analysis fitting direction relative to DMSO as the negative control and baseline of activity. Using a type of binding reporter, loss-of-signal activity can be used to understand changes in the binding as they relate to the gene Grm1. Furthermore, this assay endpoint can be referred to as a primary readout, because the performed assay has only produced 1 assay endpoint. To generalize the intended target to other relatable targets, this assay endpoint is annotated to the gpcr intended target family, where the subfamily is metabotropic glutamate receptor.
Chain of Metabotropic glutamate receptor 1 (Rattus norvegicus) (P23385 whole entry, looked up): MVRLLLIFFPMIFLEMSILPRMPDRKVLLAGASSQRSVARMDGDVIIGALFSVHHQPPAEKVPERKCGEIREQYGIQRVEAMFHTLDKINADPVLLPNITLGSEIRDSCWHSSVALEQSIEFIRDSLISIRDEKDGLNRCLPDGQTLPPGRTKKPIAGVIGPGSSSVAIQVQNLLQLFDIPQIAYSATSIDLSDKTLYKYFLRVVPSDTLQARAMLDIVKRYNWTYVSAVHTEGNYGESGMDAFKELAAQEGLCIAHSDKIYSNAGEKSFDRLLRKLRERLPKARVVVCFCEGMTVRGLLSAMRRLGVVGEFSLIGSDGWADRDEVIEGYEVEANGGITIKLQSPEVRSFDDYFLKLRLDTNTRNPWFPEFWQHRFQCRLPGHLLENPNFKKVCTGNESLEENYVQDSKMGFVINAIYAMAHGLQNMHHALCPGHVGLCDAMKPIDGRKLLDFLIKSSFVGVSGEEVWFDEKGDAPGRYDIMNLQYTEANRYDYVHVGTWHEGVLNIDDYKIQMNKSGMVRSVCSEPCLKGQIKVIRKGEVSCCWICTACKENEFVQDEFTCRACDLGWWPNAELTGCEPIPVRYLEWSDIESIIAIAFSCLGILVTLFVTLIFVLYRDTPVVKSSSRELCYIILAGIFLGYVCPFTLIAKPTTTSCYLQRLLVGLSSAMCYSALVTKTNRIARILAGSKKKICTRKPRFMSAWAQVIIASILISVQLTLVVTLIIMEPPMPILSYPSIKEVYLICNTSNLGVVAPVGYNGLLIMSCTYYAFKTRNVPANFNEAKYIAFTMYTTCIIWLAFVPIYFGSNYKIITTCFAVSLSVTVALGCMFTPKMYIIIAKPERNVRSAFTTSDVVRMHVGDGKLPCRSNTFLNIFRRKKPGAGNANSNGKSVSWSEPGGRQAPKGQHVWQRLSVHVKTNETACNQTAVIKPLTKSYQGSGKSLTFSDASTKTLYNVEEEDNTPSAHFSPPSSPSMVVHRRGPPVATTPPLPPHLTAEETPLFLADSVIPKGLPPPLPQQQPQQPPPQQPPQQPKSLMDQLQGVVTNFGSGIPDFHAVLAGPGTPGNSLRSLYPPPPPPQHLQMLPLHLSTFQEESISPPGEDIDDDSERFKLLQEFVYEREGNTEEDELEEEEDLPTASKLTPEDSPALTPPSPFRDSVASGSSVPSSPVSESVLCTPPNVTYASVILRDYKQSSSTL
Binding assays used specific radioligands (tritiated, iodinated) with non-radioactive competitive displacement ligands in agonist or antagonist protocols (as indicated) and various reference compounds and inhibitors to titrate specific binding to receptors and transporters. Most enzyme assays (CYPs, kinases, phosphatases, proteases, HDACs) used recombinant protein and specific substrates (fluorescence mostly, some colorimetric and radioactive) and inhibitors, followed by a biochemical separation of substrate and product. All assays for the biochemical HTS were initially run in duplicate at a single concentration (10 uM for CYP450 assays and 25 uM for all others). Assay-chemical combinations meeting a pre-defined threshold (e.g., 30% inhibition and other criteria defined below) were then run in singleton concentration-response format with maximum concentration of 20 uM for CYPs and 50 uM for all others. Each assay was run with positive and negative controls, and concurrent controls on every plate. The follow-up (secondary) screen tested active chemical-pairs in concentration series, as well as a few additional assays not tested in the primary screen, some selected negative inactives, and several cases re-run in the concentration series for confirmatory purposes.
Consider `CCOC(=O)O[C@H](C)OC(=O)c1ccc2c(c1)cc(C(=O)NC1CCN(C(C)C)CC1)n2Cc1cc(-c2ccc(Cl)s2)on1`, for which the AC50 is 17 µM (active).
Regarding `O=c1[nH]sc2ccccc12`, the AC50 is 35.9 µM (active).
Still for that read-out and setting: the same measure for `Cc1cc(F)ccc1-c1cc(N2CC[C@@H](O)[C@H]2CO)ncc1N(C)C(=O)C(C)(C)c1cc(C(F)(F)F)cc(C(F)(F)F)c1`: 8.39 µM (active); for `CN(C)C(=O)C1(N2CCCCC2)CCN(CC[C@@]2(c3ccc(Cl)c(Cl)c3)CN(C(=O)c3ccccc3)CCO2)CC1`: 15.5 µM (active).

Another experiment addresses Adra2b (gene 24174) (UniProt P19328). The experiment in a line: NVS_GPCR_rmAdra2B: NovaScreen (NVS) G Protein-Coupled Receptor Assay for hybird cells Adrenergic, Alpha 2B Receptor (Adra2B) (AID 2283306). The method in brief: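 Radioligand filter-binding assay on membrane proteins from neuroglioma/blastoma hybrid cells (rodent), 1 h after dosing; scintillation counting, loss of signal vs DMSO. Primary screen in duplicate at 25 uM, actives then run in concentration series.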
Turning to `NCc1cccc(C2CCN(C(=O)c3ccc(C#Cc4ccccc4F)o3)CC2)c1`, the concentration at half-maximal activity (AC50) was 13.3 µM (active).
`CCN(Cc1cccnc1)C(=O)c1cccc(Cl)c1[C@]1(C)C(=O)N(Cc2ccc(OC)cc2OC)c2ccc(Cl)cc21`: the AC50 is 4.68 µM (active).
For the compound `Clc1cc(Cl)c2c(c1)N=C1CCCCCN1C2`, the AC50 was 5.33 µM (active).
As for `COc1ccc2cc(S(=O)(=O)N[C@H](CC(=O)N[C@H](Cc3ccc(CN4[C@H](C)CCC[C@@H]4C)cc3)C(=O)N(C)C(C)C)c3ccc4c(c3)OCO4)ccc2c1`, the half-maximal activity concentration (AC50) was 11.1 µM (active).
In the case of `COc1cc(C(=O)NC2CCN(C)CC2)ccc1Nc1ncc2c(n1)N(C1CCCC1)CC(F)(F)C(=O)N2C`, the concentration at half-maximal activity (AC50) is 18.8 µM (active).
As for `O=C1c2ccccc2C(=O)N1CCc1noc(-c2ccc(CN3CCCCCC3)s2)n1`, the AC50 is 3.3 µM (active).
Same read-out and setting: in the case of `c1ccc(C[n+]2cccc3ccccc32)cc1` it was 12.2 µM (active); in that of `CCOC(=O)O[C@H](C)OC(=O)c1ccc2c(c1)cc(C(=O)NC1CCN(C(C)C)CC1)n2Cc1cc(-c2ccc(Cl)s2)on1`, 15.4 µM (active); in that of `Cc1occc1C(=O)Nc1ccc(C(=O)N2CCC(F)(F)/C(=C\C(=O)N3CCC(N4CCCCC4)CC3)c3ccccc32)cc1`, 1.25 µM (active).
`O=C1CCC(C2CCCCC2)CC1`: the outcome was inactive.
As for `O=c1[nH]sc2ccccc12`, the AC50 was 37.4 µM (active).
The same measure, in the same setting: in the case of `CN(C)c1ccc(C(=C2C=CC(=[N+](C)C)C=C2)c2ccc(N(C)C)cc2)cc1` it was 9.73 µM (active); in that of `CCN(CC)C(=O)c1cc(S(=O)(=O)Cc2ccccc2)c(N2CCC(c3ccccc3)CC2)cc1N(CC)CCN(C)C`, 7.81 µM (active).
Same read-out and setting: the same measure for `COc1cccc([C@H](O)C2CCN(CCc3ccc(F)cc3)CC2)c1OC`: 1.85 µM (active); for `CCCCCCCCCCCC[N+](C)(C)C`: 37.3 µM (active); for `CN(C)C(=O)C1(N2CCCCC2)CCN(CC[C@@]2(c3ccc(Cl)c(Cl)c3)CN(C(=O)c3ccccc3)CCO2)CC1`: 8.86 µM (active).

The target of another experiment is rat Neurokinin-1 Receptor (NK1), Tacr1 (gene 24807) (UniProt P14600). The experiment in a line: NVS_GPCR_rNK1: NovaScreen (NVS) G Protein-Coupled Receptor Assay for rat Neurokinin-1 Receptor (NK1) (AID 2283309). Summed up:
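Rat submaxillary gland membranes; radioligand displacement read by filter-based scintillation counting after 1 h. Primary screen in duplicate at 25 uM; actives retested in concentration series; loss of binding fitted versus DMSO.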
With `CCN(Cc1cccnc1)C(=O)c1cccc(Cl)c1[C@]1(C)C(=O)N(Cc2ccc(OC)cc2OC)c2ccc(Cl)cc21`, the AC50 was 23.6 µM (active).
Consider `CC[C@H](NC(=O)c1cc(F)ccc1NS(=O)(=O)c1cccc2cccnc12)c1ccccc1`, for which the result was inactive.
`COc1ccc2cc(S(=O)(=O)N[C@H](CC(=O)N[C@H](Cc3ccc(CN4[C@H](C)CCC[C@@H]4C)cc3)C(=O)N(C)C(C)C)c3ccc4c(c3)OCO4)ccc2c1`: the AC50 was 11.4 µM (active).
Turning to `CC(C)(C)c1csc(-c2cc3cc(OCc4ccccc4CC(=O)O)ccc3o2)n1`, the outcome was inactive.
With `COc1cc(C(=O)NC2CCN(C)CC2)ccc1Nc1ncc2c(n1)N(C1CCCC1)CC(F)(F)C(=O)N2C`, the AC50 is 13.9 µM (active).
Still for that read-out and setting: the same measure for `O=C1c2ccccc2C(=O)N1CCc1noc(-c2ccc(CN3CCCCCC3)s2)n1`: 12 µM (active).
For the compound `c1ccc(C[n+]2cccc3ccccc32)cc1`, the compound was called inactive.
Same read-out and setting: the same measure for `Cc1oc2c(NC(=O)c3c(Cl)cccc3Cl)cccc2c1C(C)(C)O`: “inactive”.
With `CN(C[C@@H](CC[N+]12CCC(C3CCCCC3)(CC1)CC2)c1ccc(Cl)c(Cl)c1)C(=O)c1cc(C(F)(F)F)cc(C(F)(F)F)c1`, the half-maximal activity concentration (AC50) is 0.403 µM (active).
The same measure, in the same setting: in the case of `CCOC(=O)O[C@H](C)OC(=O)c1ccc2c(c1)cc(C(=O)NC1CCN(C(C)C)CC1)n2Cc1cc(-c2ccc(Cl)s2)on1` it was 32.1 µM (active); in that of `Cc1occc1C(=O)Nc1ccc(C(=O)N2CCC(F)(F)/C(=C\C(=O)N3CCC(N4CCCCC4)CC3)c3ccccc32)cc1`, 11.7 µM (active).
Regarding `CN(C)c1ccc(C(=C2C=CC(=[N+](C)C)C=C2)c2ccc(N(C)C)cc2)cc1`, the half-maximal activity concentration (AC50) is 15.6 µM (active).
The same measure, in the same setting: in the case of `CCN(CC)C(=O)c1cc(S(=O)(=O)Cc2ccccc2)c(N2CCC(c3ccccc3)CC2)cc1N(CC)CCN(C)C` it was 23.4 µM (active); in that of `Cc1cc(F)ccc1-c1cc(N2CC[C@@H](O)[C@H]2CO)ncc1N(C)C(=O)C(C)(C)c1cc(C(F)(F)F)cc(C(F)(F)F)c1`, 0.274 µM (active); in that of `CCCCCCCCCCCC[N+](C)(C)C`, 44.9 µM (active).
`CN(C)C(=O)C1(N2CCCCC2)CCN(CC[C@@]2(c3ccc(Cl)c(Cl)c3)CN(C(=O)c3ccccc3)CCO2)CC1`: the AC50 was 10.9 µM (active).
